About 79,000 compounds went through this panel and 15% of them were active in at least one assay; those are over-represented in the sample as a whole. The source made the active and inactive calls. No stated cut-off is given here; in the data, active means growth inhibition above about 70%; inactive means the rest. Where a SMILES comes first, the peptide text is derived from it. The star is where a group is joined. Boc = CC(C)(C)OC(=O)*
experiment: NCI Yeast Anticancer Drug Screen. Data for the mec2-1 strain (AID 157); conditions: S. cerevisiae mec2-1 strain, at 50.0 µM, active compounds read high
Procedure: Growth inhibition of yeast strains with defined genetic alterations is measured as a screen for potential anti-cancer activity. Selected strains with alterations in DNA damage repair or cell cycle control were exposed to compounds and growth inhibition was measured relative to vehicle treated controls. The strain used in this assay is mec2-1

| Compound | growth inhibition |
| --- | --- |
| CC1(C)OCC(C(O)C2OC(C)(C)OC2/C=N\O)O1 (stereo not given) | -18% (inactive) |
| CC1=NN(C(=O)c2ccccc2O)C(=O)/C1=C/c1ccc(O)cc1 | -16.1% (inactive) |
| O=C(NCCCN(CCCCN(CCCNC(=O)C(F)(F)F)Cc1ccc2ccccc2c1)Cc1ccc2ccccc2c1)C(F)(F)F | 87.3% (active) |
| CCC(O)CNCc1c2ccccc2cc2ccccc12 (stereo not given) | 14.7% (inactive) |
| NCCCCCCN1CCN(c2cccc(Cl)c2)CC1 | 21.9% (inactive) |
| COc1ccc2nc(NC(=O)C(=O)C(C#N)c3ccc(CC#N)cc3)sc2c1 (stereo not given) | 11.4% (inactive) |
| O=P(NC1CCCCC1)(NC1CCCCC1)NC1CCCCC1 | -1.75% (inactive) |
| CN(C)CCNc1ccc(NCCN(C)C)c2c1C(=O)c1ncsc1C2=O | -0.8% (inactive) |
| CC1(O)C(O)C(O)C1(O)CO (stereo not given) (tested in a mixture with another compound) | -3.35% (inactive) |
| CC1=Nc2ccccc2C1(C)C | 8.8% (inactive) |
| CCNC(=O)N(Cc1ccccc1)Cc1ccccc1 | 8.65% (inactive) |
| c1ccc2c(c1)ccc1c2c[n+](CCCCCCCC[n+]2cc3c4ccccc4ccc3c3ccccc32)c2ccccc12 | 92.2% (active) |
| CC(C)c1ccc(/C=C2/CCCCC2=O)cc1 | -15% (inactive) |
| Cc1ccc(-n2cnc3c(Cl)ncnc32)cc1 | -0.05% (inactive) |
| N#CCNC=O | 7.35% (inactive) |
| CC(C)n1c(=O)nc(-c2ccccc2)c2cc3c(cc21)OCO3 | 18.8% (inactive) |
| CCN=C(C#N)NCC | -3.75% (inactive) |
| O=C(O)COc1cccc(O)c1 | -24.2% (inactive) |
| CC(C)C(NC(=O)OC(C)(C)C)C(=O)N1CCCC1C(=O)O (stereo not drawn) (Boc-Val-Pro-OH; configuration not given here) | -1.5% (inactive) |
| Nc1nc(Cl)cc(NCC(O)CO)n1 (stereo not given) | 2.35% (inactive) |

| Compound | growth inhibition |
| --- | --- |
| COc1n[n+]([O-])c(OC)cc1[N+](=O)[O-] | 33.6% (inactive) |
| C=C(C)CNC(=S)N(N)c1ccc(OC)cc1 | 9.75% (inactive) |
| CNC(=O)N(C)C(C)=O | -1.25% (inactive) |
| C=COC(=O)C(Cc1ccccc1)NC(=O)OCc1ccccc1 (stereo not given) | 10.8% (inactive) |
| Nc1nc(N)c2nn(-c3ccc(C(=O)O)cc3)nc2n1 | 7.85% (inactive) |
| CCN(CC)C1(C(F)C(F)(F)F)OCC2(CO1)COC(C(F)C(F)(F)F)(N(CC)CC)OC2 (stereo not given) | -13.4% (inactive) |
| Cc1cc2c(cc1Cl)SSc1cc(Cl)c(C)cc1S(=O)(=O)Nc1nc(N)nn1C(O)n1nc(N)nc1NS2(=O)=O | 11.4% (inactive) |
| CC=NC(C)(C)C | -9.15% (inactive) |
| COc1ccc(C(c2ccccc2)c2ccc(OC)cc2)cc1 | -13% (inactive) |
| C=CCn1c(NCCN(CC)CC)nc2ccc(Cl)cc2c1=O | 6.5% (inactive) |
| CC1C2CC(CC(=O)N2)C1(C)C (stereo not given) | 21.6% (inactive) |
| Cc1ccc2nc(-c3ccc(N=NNc4ccc(-c5nc6ccc(C)c(S(=O)(=O)O)c6s5)cc4)cc3)sc2c1S(=O)(=O)O | 6.85% (inactive) |
| C=CCNC(=S)NNC(=S)NCC=C | 34.1% (inactive) |
| O=c1oc2ccccc2c(O)c1Oc1ccccc1 | 3.5% (inactive) |
| c1cc(OCCOc2cccc3ocnc23)c2ncoc2c1 | -15.6% (inactive) |
| CCOC(=O)/C(=C/c1cn(C(C)=O)c2ccccc12)P(C)(=O)OCC (stereo not given) | 52.5% (inactive) |
| CN1CCN(C(=O)NC(C)(C)C)CC1 | -6.6% (inactive) |
| C=CCOC(=O)c1ccco1 | -6.3% (inactive) |
| OC(CNc1ccccn1)c1ccccc1 (stereo not given) | -44.6% (inactive) |
| CC1(C)S[C@H](c2ccccc2C(=O)O)N[C@@H]1CC(=O)O | -6.9% (inactive) |

— PubChem BioAssay (NCI)
